The panel holds about 83,000 compounds, 20% with a hit somewhere; the sample as a whole holds those more often.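 Testing used 96-well plates and a 48-hour single-concentration exposure. Example: -40 means 40% of the starting cells died.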 Activity calls are given as the source filed them. Rule for the calls: active = growth percent below 10; inactive = the rest.
The molecules below were run on KM12 colon (assay: NCI-60 one-dose screen, 48 h (100 = growth as untreated, 0 = no growth, -100 = all killed)). Details: 10 µM unless noted.

SMILES | growth
COc1ccc2[nH]c(=O)cc(-n3ncc(C(=O)/C=C/c4cc(OC)c(OC)c(OC)c4)c3C)c2c1 | -37.2% (active)
COc1ccccc1NC(=O)c1ccc(NC(=O)CCl)s1 | 25.8% (inactive)
Cc1ccc(C(C)C)cc1Oc1cccc(-c2c(-c3ccc(C(F)(F)F)cc3)ncn2C2CCNCC2)n1 | -79.5% (active)
O=C(c1ccc(O)cc1)C1[C@H](c2ccc(Cl)cc2)[C@@H](c2ccccc2)NC12C(=O)Nc1ccccc12 (stereo partly drawn) | -13.7% (active)
COc1c(B(O)O)cccc1-c1nc2ccc3cn[nH]c3c2c2c1CCCC2 | 62.3% (inactive)
COc1ccc(S(=O)(=O)Nc2ccc(-c3ccc4c(c3)NC(=O)/C4=C\c3ccc[nH]3)cc2)cc1OC | 33.6% (inactive)
Cc1ccc2c(c1)nc(-c1ccccc1)n2CC(=O)N=Nc1c(O)[nH]c2ccc(Cl)cc12 | -56.2% (active)
Cc1nn(-c2ccccc2)c2nc(C)n(CC(=O)N/N=C/c3ccccc3O)c(=O)c12 | 31% (inactive)
Cc1cc(C)c2[nH]c(=O)c(C(c3nnnn3Cc3ccc4c(c3)OCO4)N3CCN(C)CC3)cc2c1 (stereo not drawn) | 105% (inactive)
FC(F)(F)CN1CCN(CCn2c(C(F)(F)F)cc3c(Cl)ncnc32)CC1 | 70.7% (inactive)
O=C1NC(=NC23CC4CC(CC(C4)C2)C3)N/C1=C\c1ccc2ncccc2c1 | 24.3% (inactive)
COc1cc2cc(C(=O)N3C[C@@H](CCl)c4c3cc(OC(=O)N(CCC(=O)N3CCN(C)CC3)C3CCCCC3)c3ccccc43)[nH]c2c(OC)c1OC | -39.1% (active)
O=C(Cn1c(-c2ccccc2)nc2ccccc21)N=Nc1c(O)[nH]c2ccc(Cl)cc12 | 32.2% (inactive)
Cn1cc(-c2cc(N)n3nc(-c4c[nH]c5ccc(Cl)cc45)cc3n2)c2cccnc21 | -70.2% (active)
COc1ccc(NC(=O)N/N=C/c2c[nH]c3ccccc23)cc1 | 24.7% (inactive)
C[C@H]1[C@@H](CC(=O)N[C@@H](Cc2coc3ccccc23)B(O)O)O[C@@H]2OC3(C)CC[C@H]4[C@H](C)CC[C@@H]1[C@@]24O3 | 0.198% (active)
CCCCCCCCc1cccc(CC(=O)Nc2ccc(C)cc2C(=O)O)c1 | 45.8% [25 µM] (inactive)

SMILES | growth
CC(C)(C)C(=O)c1c2c(c3ccc4c5ccccc5ccc4n13)C(=O)c1ccccc1C2=O | 94.4% (inactive)
CN(C)CCCc1ccc(Nc2cnn(C)c(=O)c2Cl)cc1 | 111% (inactive)
N#Cc1cc(-c2ccnc(Nc3ccc(N4CCN(C5COC5)CC4)cc3)n2)ccc1N1CCCC1 | 83.2% (inactive)
O=C(c1ccc(Cl)cc1)C1[C@H](c2ccccc2Cl)[C@@H](c2ccccc2)NC12C(=O)Nc1ccc(Br)cc12 (stereo partly drawn) | -51.8% (active)
C=CCSc1nnc(-c2ccc(-c3nc4ccccc4[nH]3)cc2)o1 | 82% (inactive)
CCCN(CCC)S(=O)(=O)c1ccc(C(=O)O)cc1.CCCN(CCC)S(=O)(=O)c1ccc(C(=O)O)cc1.[Cl][Pt+2][Cl].[NH2-].[NH2-] | 17.8% (inactive)
O=C(Cc1c(-c2cccc([N+](=O)[O-])c2)n(-c2ncnc3c2c(-c2ccccc2)c(-c2ccccc2)n3Cc2ccccc2)[nH]c1=O)c1ccc(Cl)c(Cl)c1 | 24.7% (inactive)
Cn1cc(-c2cc(N)n3nc(-c4c[nH]c5ccccc45)cc3n2)c2ccccc21 | -80% (active)
Clc1ccc(-c2nc3ccc(-c4nnc(SCc5ccccc5)o4)cc3[nH]2)cc1 | 35.5% (inactive)
N#CC1=C(c2ccco2)Nc2c(c(-c3ccccc3)nn2-c2ccccc2)C12C(=O)Nc1ccc(Cl)cc12 (stereo not drawn) | 52.1% (inactive)
Cc1ccc(/C=C/C(=O)c2ccc(S(=O)(=O)NCCNc3nc(N(C)C)nc(N4CCOCC4)n3)cc2)cc1 | 21.1% (inactive)
Cc1nc2sccn2c1-c1nnc(SCc2ccccc2)o1 | 98.5% (inactive)
Cc1nc2sccn2c1-c1nnc(SCC(C)C)o1 | 98.1% (inactive)
CN(CCSSCCN1CCOCC1)C(=O)Oc1cc2c(c3ccccc13)[C@H](CCl)CN2C(=O)c1cc2cc(OCCCN3CCC3)ccc2[nH]1 | -23.5% (active)
O=C1/C(=C/c2cnc(-c3ccccc3)s2)SC(=S)N1Cc1ccc2c(c1)OCO2 | 99.7% (inactive)
O=C(Cn1c(-c2ccccc2)nc2ccccc21)N=Nc1c(O)[nH]c2ccc(Br)cc12 | 15% (inactive)
